38 molecules from PubChem BioAssay (Tox21) can be followed below.

Several values for one entry are separate records, joined by “and”; a condition that tells them apart may be missing. Equal values may be shown once. Inconclusive results are not listed. A call without a number means that no potency is given here. More than one record can exist for a structure, and the calls need not agree. Activity calls are given as the source filed them. Unless noted, calls come from the whole dose curve; as a rule, active = well fitted curve in the direction sought with a large enough effect in the repeat runs; inconclusive = weak or mixed curves; inactive = no such curve, though single readings can be large; an effect the other way counts as inactive or inconclusive.

System in the first assay: not listed separately
Put plainly: qHTS assay to identify small molecule antagonists of the thyroid receptor (TR) signaling pathway - cell viability counter screen (AID 743064). Note: nearly all actives have a fitted effect of over 50% in size. Note: potency is the fitted concentration of half-maximal effect. The following applies: GH3.TRE-Luc viability, CellTiter-Fluor, 24 h; series mostly up to 70.3 µM. In outline:
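In rat pituitary GH3.TRE-Luc reporter cells co-exposed to compound and 1 nM T3 for 23.5 h, cytotoxicity was assessed with CellTiter-Fluor in the same wells, read by fluorescence.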
(In general: In qHTS, concentration-response curves come from the screen itself.)
Take `Cn1c([N+](=O)[O-])cnc1COC(N)=O`: the Potency result was “inactive”.

For `CC(C)Cc1ccccc1`, the Potency result is “inactive”.

On to `O=[N+]([O-])C(CO)(CO)CO`, for which the Potency result was “inactive”.

With `O=S(=O)(O)CCS`, the Potency entry was “inactive”.

Consider `OC[C@@H](O)[C@@H](O)[C@H](O)[C@@H](O)CO`, for which the Potency entry was “inactive”.

In the case of `CC1Cc2ccccc2N1NC(=O)c1ccc(Cl)c(S(N)(=O)=O)c1` (centres undefined), the Potency result was “inactive”.

`COC(=O)c1ccccc1O`: the Potency entry was “inactive”.

Take `COC(=O)c1ccc(C(=O)OC)cc1`: the Potency entry was “inactive”.

As for `c1ccc2ccccc2c1`, the Potency entry is “inactive”.

For the molecule `CC(C)(CO)COC(=O)C(C)(C)CO`, the Potency result was “inactive”.

As to `O=[N+]([O-])c1cccc(Cl)c1`, the Potency entry is “inactive”.

On to `CC1COc2ccccc2N1C(=O)C(Cl)Cl` (centres undefined), for which the Potency is 9.67 µM (active) and 19.3 µM (active).

`CCCCCCCCC`: the Potency entry is “inactive”.

For `Cc1cc(=O)[nH]c(C(C)C)n1`, the Potency entry is “inactive”.

Regarding `Nc1c(S(=O)(=O)O)cc(Br)c2c1C(=O)c1ccccc1C2=O`, the Potency result was “inactive and 61.1 µM (active)”.

As for `Nc1cc(-c2ccncc2)c[nH]c1=O`, the Potency result was “inactive”.

Take `CCCCOCCO`: the Potency result was “inactive”.

Consider `CC(=O)Nc1ccc(C(=O)O)cc1`, for which the Potency entry is “inactive”.

`COCC(=O)O`: the Potency entry was “inactive”.

As to `C=CC(=O)OCCCCCCCC(C)C`, the Potency entry is “inactive”.

Take `CCCCCCCCCCCCOCC1CO1` (centres undefined): the Potency result is “inactive”.

As to `CCC(C)C=O` (centres undefined), the Potency entry was “inactive”.

On to `O=S(=O)(O)c1cc(S(=O)(=O)O)c2c(N=Nc3ccccc3)c(O)ccc2c1`, for which the Potency was 27.4 µM (active) and 68.6 µM (active).

Take `CC1(C)CC(N=C=O)CC(C)(CN=C=O)C1` (centres undefined): the Potency entry is “inactive”.

On to `Clc1cc(Cl)c(Cl)cc1Cl`, for which the Potency entry is “inactive”.

`O=C(Cl)c1c(Cl)c(Cl)c(C(=O)Cl)c(Cl)c1Cl`: the Potency entry was “inactive”.

As for `CS(=O)(=O)c1ccc([C@@H](O)[C@@H](CO)NC(=O)C(Cl)Cl)cc1`, the Potency entry was “inactive”.

Regarding `C=C1C2CCC(C2)C1(C)C` (centres undefined), the Potency entry was “inactive”.

As for `CCOC(=O)[C@H](CCc1ccccc1)N[C@@H](C)C(=O)N1Cc2ccccc2C[C@H]1C(=O)O`, the Potency entry was “inactive”.

Regarding `C=C(C)C(=O)OCCCCCCCCCCCC`, the Potency result is “inactive”.

As to `OC1CCCC1`, the Potency entry was “inactive”.

Turning to `COCC(C)O` (centres undefined), the Potency result was “inactive”.

With `Cc1ccc(C)c(C)c1`, the Potency entry was “inactive”.

Turning to `O=Nc1ccc(O)cc1`, the Potency entry is “inactive”.

Regarding `OCCOCCOCCOCCO`, the Potency entry was “inactive”.

For `CCCCOCCOCCOC(=O)CCCCC(=O)OCCOCCOCCCC`, the Potency result was “inactive”.

`CC[Si](OC(C)=O)(OC(C)=O)OC(C)=O`: the Potency entry is “inactive”.

In the case of `OC[C@@H](O)[C@H](O)[C@H](O)[C@@H](O)CO`, the Potency entry is “inactive”.

System in another assay: not listed separately
Nature of the assay: qHTS assay to identify small molecule antagonists of the thyroid receptor (TR) signaling pathway (AID 743065). Note: nearly all actives have a fitted effect of over 55% in size. Note: potency is the fitted concentration of half-maximal effect. The note with it: GH3.TRE-Luc, T3-stimulated luciferase inhibition, 23.5 h; series mostly up to 70.3 µM. In outline:
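GH3.TRE-Luc rat pituitary cells (two TREs driving luciferase) were dosed with compound, then stimulated with 1 nM T3 (final) for 23.5 h at 37 C. ONE-Glo luminescence was the read-out, with CellTiter-Fluor fluorescence as the cytotoxicity counter-screen.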
Regarding `Cn1c([N+](=O)[O-])cnc1COC(N)=O`, the Potency result was “inactive”.

For `CC(C)Cc1ccccc1`, the Potency entry is “inactive”.

On to `O=[N+]([O-])C(CO)(CO)CO`, for which the Potency result was “inactive”.

With `O=S(=O)(O)CCS`, the Potency result was “inactive”.

On to `OC[C@@H](O)[C@@H](O)[C@H](O)[C@@H](O)CO`, for which the Potency entry is “inactive”.

As for `CC1Cc2ccccc2N1NC(=O)c1ccc(Cl)c(S(N)(=O)=O)c1` (centres undefined), the Potency result was “inactive”.

Regarding `COC(=O)c1ccccc1O`, the Potency entry is “inactive”.

`COC(=O)c1ccc(C(=O)OC)cc1`: the Potency result was “inactive”.

On to `c1ccc2ccccc2c1`, for which the Potency entry is “inactive”.

Consider `CC(C)(CO)COC(=O)C(C)(C)CO`, for which the Potency result is “inactive”.

Consider `O=[N+]([O-])c1cccc(Cl)c1`, for which the Potency entry was “inactive”.

In the case of `CC1COc2ccccc2N1C(=O)C(Cl)Cl` (centres undefined), the Potency is 8.62 µM (active) and 15.3 µM (active).

As for `CCCCCCCCC`, the Potency entry is “inactive”.

In the case of `Cc1cc(=O)[nH]c(C(C)C)n1`, the Potency entry is “inactive”.

For the molecule `Nc1c(S(=O)(=O)O)cc(Br)c2c1C(=O)c1ccccc1C2=O`, the Potency result is “inactive”.

Consider `Nc1cc(-c2ccncc2)c[nH]c1=O`, for which the Potency entry is “inactive”.

As for `CCCCOCCO`, the Potency entry was “inactive”.

With `CC(=O)Nc1ccc(C(=O)O)cc1`, the Potency result was “inactive”.

Consider `COCC(=O)O`, for which the Potency result is “inactive”.

On to `C=CC(=O)OCCCCCCCC(C)C`, for which the Potency entry is “inactive”.

Consider `CCCCCCCCCCCCOCC1CO1` (centres undefined), for which the Potency entry was “inactive”.

For the molecule `CCC(C)C=O` (centres undefined), the Potency entry is “inactive”.

On to `O=S(=O)(O)c1cc(S(=O)(=O)O)c2c(N=Nc3ccccc3)c(O)ccc2c1`, for which the Potency entry was “inactive”.

Turning to `CC1(C)CC(N=C=O)CC(C)(CN=C=O)C1` (centres undefined), the Potency result is “inactive”.

Take `Clc1cc(Cl)c(Cl)cc1Cl`: the Potency entry is “inactive”.

With `O=C(Cl)c1c(Cl)c(Cl)c(C(=O)Cl)c(Cl)c1Cl`, the Potency entry was “inactive”.

In the case of `CS(=O)(=O)c1ccc([C@@H](O)[C@@H](CO)NC(=O)C(Cl)Cl)cc1`, the Potency entry was “inactive”.

On to `C=C1C2CCC(C2)C1(C)C` (centres undefined), for which the Potency result is “inactive”.

`CCOC(=O)[C@H](CCc1ccccc1)N[C@@H](C)C(=O)N1Cc2ccccc2C[C@H]1C(=O)O`: the Potency result is “inactive”.

`C=C(C)C(=O)OCCCCCCCCCCCC`: the Potency entry is “inactive”.

`OC1CCCC1`: the Potency result is “inactive”.

For the molecule `COCC(C)O` (centres undefined), the Potency entry is “inactive”.

Take `Cc1ccc(C)c(C)c1`: the Potency result was “inactive”.

As to `O=Nc1ccc(O)cc1`, the Potency entry was “inactive”.

As for `OCCOCCOCCOCCO`, the Potency result is “inactive”.

In the case of `CCCCOCCOCCOC(=O)CCCCC(=O)OCCOCCOCCCC`, the Potency result is “inactive”.

Take `CC[Si](OC(C)=O)(OC(C)=O)OC(C)=O`: the Potency result is “inactive”.

On to `OC[C@@H](O)[C@H](O)[C@H](O)[C@@H](O)CO`, for which the Potency result is “inactive”.

The subject of the next assay is thyroid hormone receptor (rat, GH3 cells). Nature of the assay: qHTS assay to identify small molecule agonists of the thyroid receptor (TR) signaling pathway (AID 743066; calls by dose curve). The note with it: GH3.TRE-Luc cells, TR agonist luciferase, 24 h; series mostly up to 83.9 µM.
Consider `Cn1c([N+](=O)[O-])cnc1COC(N)=O`, for which the result was inactive.

In the case of `CC(C)Cc1ccccc1`, the molecule was classed as inactive.

As to `O=[N+]([O-])C(CO)(CO)CO`, the call was inactive.

Regarding `O=S(=O)(O)CCS`, the call was inactive.

Take `OC[C@@H](O)[C@@H](O)[C@H](O)[C@@H](O)CO`: the call was inactive.

In the case of `CC1Cc2ccccc2N1NC(=O)c1ccc(Cl)c(S(N)(=O)=O)c1` (centres undefined), the outcome was inactive.

In the case of `COC(=O)c1ccccc1O`, the outcome was inactive.

On to `COC(=O)c1ccc(C(=O)OC)cc1`, for which the outcome was inactive.

Regarding `c1ccc2ccccc2c1`, the molecule was called inactive.

Take `CC(C)(CO)COC(=O)C(C)(C)CO`: the outcome was inactive.

`O=[N+]([O-])c1cccc(Cl)c1`: the molecule was called inactive.

`CC1COc2ccccc2N1C(=O)C(Cl)Cl` (centres undefined): the result was inactive.

For the molecule `CCCCCCCCC`, the outcome was inactive.

For the molecule `Cc1cc(=O)[nH]c(C(C)C)n1`, the call was inactive.

Consider `Nc1c(S(=O)(=O)O)cc(Br)c2c1C(=O)c1ccccc1C2=O`, for which the call was inactive.

Take `Nc1cc(-c2ccncc2)c[nH]c1=O`: the call was inactive.

For `CCCCOCCO`, the molecule was classed as inactive.

`CC(=O)Nc1ccc(C(=O)O)cc1`: the result was inactive.

Take `COCC(=O)O`: the call was inactive.

With `C=CC(=O)OCCCCCCCC(C)C`, the molecule was classed as inactive.

On to `CCCCCCCCCCCCOCC1CO1` (centres undefined), for which the molecule was called inactive.

Take `CCC(C)C=O` (centres undefined): the call was inactive.

For the molecule `O=S(=O)(O)c1cc(S(=O)(=O)O)c2c(N=Nc3ccccc3)c(O)ccc2c1`, the outcome was inactive.

With `CC1(C)CC(N=C=O)CC(C)(CN=C=O)C1` (centres undefined), the outcome was inactive.

Take `Clc1cc(Cl)c(Cl)cc1Cl`: the call was inactive.

Take `O=C(Cl)c1c(Cl)c(Cl)c(C(=O)Cl)c(Cl)c1Cl`: the molecule was called inactive.

As for `CS(=O)(=O)c1ccc([C@@H](O)[C@@H](CO)NC(=O)C(Cl)Cl)cc1`, the outcome was inactive.

Consider `C=C1C2CCC(C2)C1(C)C` (centres undefined), for which the molecule was called inactive.

Regarding `CCOC(=O)[C@H](CCc1ccccc1)N[C@@H](C)C(=O)N1Cc2ccccc2C[C@H]1C(=O)O`, the molecule was classed as inactive.

As to `C=C(C)C(=O)OCCCCCCCCCCCC`, the molecule was classed as inactive.

As for `OC1CCCC1`, the result was inactive.

Regarding `COCC(C)O` (centres undefined), the molecule was classed as inactive.

Regarding `Cc1ccc(C)c(C)c1`, the molecule was called inactive.

For `O=Nc1ccc(O)cc1`, the molecule was called inactive.

With `OCCOCCOCCOCCO`, the molecule was classed as inactive.

In the case of `CCCCOCCOCCOC(=O)CCCCC(=O)OCCOCCOCCCC`, the outcome was inactive.

On to `CC[Si](OC(C)=O)(OC(C)=O)OC(C)=O`, for which the molecule was called inactive.

`OC[C@@H](O)[C@H](O)[C@H](O)[C@@H](O)CO`: the molecule was called inactive.
